Assay results published in PubChem BioAssay (NCATS).
Records with an inconclusive call do not appear. The source made the active and inactive calls. Calls follow the shape of the dose curve; as a rule, active = well fitted inhibition curve with a large enough effect; inconclusive = small, poorly fitted or top-dose-only effect; inactive = flat fitted curve, though single readings scatter.

Key:
NIH3T3 [1] = test: Cytotoxic Profiling of Annotated Libraries Using Quantitative High-Throughput Screening (AID 1296008); settings: Five cell lines viability, CellTiter-Glo ATP luminescence, 48-72 h; max response: stronger effect = lower value
Method in brief: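 Cells exposed to compounds for 48 or 72 hr at 37 degrees Celsius. Viability read as ATP-coupled luminescence with CellTiter-Glo after 10 min at room temperature.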

HACAT = test: qHTS assay to identify novel small-molecules to repurpose for Merkel cell carcinoma treatment (AID 1296009); settings: MCC and control cell lines, CellTiter-Glo viability, 72 h; at 44.8 µM (top of the series) unless noted
Method in brief: (§1)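 Dose-response viability screen; 72 hr exposure at 37 degree celsius; CellTiter-Glo added, 10 min room temperature, luminescence read; RLUs scaled between no-cell and DMSO wells.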

HEK293T = test: as above; settings: MCC and control cell lines, CellTiter-Glo viability, 72 h; at 44.8 µM (top of the series) unless noted
Method in brief: as §1

MCC-13 = test: as above; settings: MCC and control cell lines, CellTiter-Glo viability, 72 h; series mostly up to 46 µM
Method in brief: as §1

MCC-26 = test: as above; settings: MCC and control cell lines, CellTiter-Glo viability, 72 h; series mostly up to 46 µM
Method in brief: as §1

MKL-1 = test: as above; settings: MCC and control cell lines, CellTiter-Glo viability, 72 h; series mostly up to 46 µM
Method in brief: as §1

MKL-2 = test: as above; settings: MCC and control cell lines, CellTiter-Glo viability, 72 h; series mostly up to 46 µM
Method in brief: as §1

NIH3T3 [2] = test: as above; settings: MCC and control cell lines, CellTiter-Glo viability, 72 h; at 44.8 µM (top of the series) unless noted
Method in brief: as §1

UISO = test: as above; settings: MCC and control cell lines, CellTiter-Glo viability, 72 h; series mostly up to 46 µM
Method in brief: as §1

WaGa = test: as above; settings: MCC and control cell lines, CellTiter-Glo viability, 72 h; series mostly up to 46 µM
Method in brief: as §1
% is scaled to controls: 0 for no effect and ±100 for the full control effect.
Also: nearly all actives have a fitted effect of over 60% in size.

CC(O)CN(CCN(CC(C)O)CC(C)O)CC(C)O (stereo not drawn)
inactive: outcome (NIH3T3 [1]) | outcome (HACAT) | outcome (HEK293T) | Potency (MCC-13) | Potency (MCC-26) | Potency (MKL-1) | Potency (MKL-2) | outcome (NIH3T3 [2]) | Potency (UISO) | Potency (WaGa)

Oc1cn2c(n1)Nc1ccc(Cl)c(Cl)c1C2
inactive: outcome (NIH3T3 [1]) | outcome (HACAT) inactive [at 17.4 µM] | outcome (HEK293T) inactive [at 17.4 µM] | Potency (MCC-13) | Potency (MCC-26) | Potency (MKL-1) | Potency (MKL-2) | outcome (NIH3T3 [2]) inactive [at 17.4 µM] | Potency (UISO) | Potency (WaGa)

CN1CCC[C@@H]1Cc1c[nH]c2ccc(CCS(=O)(=O)c3ccccc3)cc12
inactive: max response (NIH3T3 [1]) -4.41% | outcome (NIH3T3 [1]) | outcome (HACAT) | outcome (HEK293T) | Potency (MCC-13) | Potency (MCC-26) | Potency (MKL-1) | Potency (MKL-2) | outcome (NIH3T3 [2]) | Potency (UISO) | Potency (WaGa)

CCOC(=O)[C@H](CCc1ccccc1)N[C@@H](C)C(=O)N1C(=O)N(C)C[C@H]1C(=O)O
inactive: max response (NIH3T3 [1]) 4.99% | outcome (NIH3T3 [1]) | outcome (HACAT) | outcome (HEK293T) | Potency (MCC-13) | Potency (MCC-26) | Potency (MKL-1) | Potency (MKL-2) | outcome (NIH3T3 [2]) | Potency (UISO) | Potency (WaGa)

NC(CSCC(=O)O)C(=O)O (stereo not drawn)
inactive: outcome (NIH3T3 [1]) | outcome (HACAT) | outcome (HEK293T) | Potency (MCC-13) | Potency (MCC-26) | Potency (MKL-1) | Potency (MKL-2) | outcome (NIH3T3 [2]) | Potency (UISO) | Potency (WaGa)

CCC(=O)c1ccc(O)cc1
inactive: outcome (NIH3T3 [1]) | outcome (HACAT) | outcome (HEK293T) | Potency (MCC-13) | Potency (MCC-26) | Potency (MKL-1) | Potency (MKL-2) | outcome (NIH3T3 [2]) | Potency (UISO) | Potency (WaGa)

CCOC(CN1CCN(CC(C)C(=O)c2ccccc2)CC1)c1ccccc1 (stereo not drawn)
inactive: max response (NIH3T3 [1]) -6.68% | outcome (NIH3T3 [1]) | outcome (HACAT) inactive [at 17.4 µM] | Potency (MCC-13) | Potency (MCC-26) | Potency (MKL-1) | Potency (MKL-2) | outcome (NIH3T3 [2]) | Potency (UISO) | Potency (WaGa)

CCN(CC)CCNC(=O)c1cc(Cl)c(N)cc1OC
inactive: max response (NIH3T3 [1]) -2.52% | outcome (NIH3T3 [1]) | outcome (HACAT) | outcome (HEK293T) | Potency (MCC-13) | Potency (MCC-26) | Potency (MKL-1) | Potency (MKL-2) | outcome (NIH3T3 [2]) | Potency (UISO) | Potency (WaGa)

Cn1c(=O)c2c(ncn2CC2OCCO2)n(C)c1=O
inactive: max response (NIH3T3 [1]) 0.911% | outcome (NIH3T3 [1]) | outcome (HACAT) | outcome (HEK293T) | Potency (MCC-13) | Potency (MCC-26) | Potency (MKL-1) | Potency (MKL-2) | outcome (NIH3T3 [2]) | Potency (UISO) | Potency (WaGa)

CC(C)(O)c1ccccc1CC[C@@H](SCC1(CC(=O)O)CC1)c1cccc(/C=C/c2ccc3ccc(Cl)cc3n2)c1
inactive: max response (NIH3T3 [1]) -22.4% | outcome (NIH3T3 [1]) | outcome (HACAT) | Potency (MCC-13) | Potency (MCC-26) | Potency (MKL-1) | Potency (MKL-2) | outcome (NIH3T3 [2]) | Potency (UISO) | Potency (WaGa)

CN1CCOC(c2ccccc2)c2ccccc2C1 (stereo not drawn)
inactive: max response (NIH3T3 [1]) 2.98% | outcome (NIH3T3 [1]) | outcome (HEK293T) | Potency (MCC-13) | Potency (MCC-26) | Potency (MKL-1) | Potency (MKL-2) | outcome (NIH3T3 [2]) | Potency (UISO) | Potency (WaGa)

CCN(CC)CCNC(C(=O)OCCC(C)C)c1ccccc1 (stereo not drawn)
inactive: outcome (NIH3T3 [1]) | outcome (HACAT) | outcome (HEK293T) | Potency (MCC-13) | Potency (MCC-26) | Potency (MKL-1) | Potency (MKL-2) | outcome (NIH3T3 [2]) | Potency (UISO) | Potency (WaGa)

[O-][n+]1cccc(CO)c1
inactive: outcome (NIH3T3 [1]) | outcome (HACAT) | outcome (HEK293T) | Potency (MCC-13) | Potency (MCC-26) | Potency (MKL-1) | Potency (MKL-2) | outcome (NIH3T3 [2]) | Potency (UISO) | Potency (WaGa)

O=C(O)[C@H](O)c1ccccc1
inactive: outcome (NIH3T3 [1]) | outcome (HACAT) | outcome (HEK293T) | Potency (MCC-13) | Potency (MCC-26) | Potency (MKL-1) | Potency (MKL-2) | outcome (NIH3T3 [2]) | Potency (UISO) | Potency (WaGa)

CCOc1nc2cccc(C(=O)O)c2n1Cc1ccc(-c2ccccc2-c2nn[nH]n2)cc1
inactive: max response (NIH3T3 [1]) 4.21% | outcome (NIH3T3 [1]) | Potency (MCC-13) | Potency (MCC-26) | Potency (MKL-1) | Potency (MKL-2) | outcome (NIH3T3 [2]) | Potency (UISO) | Potency (WaGa)

COc1ccc2[nH]c(S(=O)Cc3ncc(C)c(OC)c3C)nc2n1 (stereo not drawn)
inactive: max response (NIH3T3 [1]) 3.86% | outcome (NIH3T3 [1]) | outcome (HACAT) | outcome (HEK293T) | Potency (MCC-13) | Potency (MCC-26) | Potency (MKL-1) | Potency (MKL-2) | outcome (NIH3T3 [2]) | Potency (UISO)

O=C(O)[C@@H]1CSCN1
inactive: outcome (NIH3T3 [1]) | outcome (HACAT) | outcome (HEK293T) | Potency (MCC-13) | Potency (MCC-26) | Potency (MKL-1) | Potency (MKL-2) | outcome (NIH3T3 [2]) | Potency (UISO) | Potency (WaGa)

NS(=O)(=O)c1cc2c(cc1C(F)(F)F)NC(Cc1ccccc1)NS2(=O)=O (stereo not drawn)
inactive: outcome (NIH3T3 [1]) | outcome (HACAT) | outcome (HEK293T) | Potency (MCC-13) | Potency (MCC-26) | Potency (MKL-1) | Potency (MKL-2) | outcome (NIH3T3 [2]) | Potency (UISO) | Potency (WaGa)

OCC(O)CN1CCN(c2ccccc2)CC1 (stereo not drawn)
inactive: max response (NIH3T3 [1]) -1.52% | outcome (NIH3T3 [1]) | outcome (HEK293T) | Potency (MCC-13) | Potency (MCC-26) | Potency (MKL-1) | Potency (MKL-2) | outcome (NIH3T3 [2]) | Potency (UISO) | Potency (WaGa)

Nc1nc2c(ncn2CCC(CO)CO)c(=O)[nH]1
inactive: max response (NIH3T3 [1]) 1.75% | outcome (NIH3T3 [1]) | outcome (HACAT) | Potency (MCC-13) | Potency (MCC-26) | Potency (MKL-1) | Potency (MKL-2) | outcome (NIH3T3 [2]) | Potency (UISO) | Potency (WaGa)
